# Screening results as filed in PubChem BioAssay.
# Only some compounds are listed: those with a hit (about 0.27% of all), similar ones and a draw of the others.
# TRPML1 blocker – qHTS for Inhibitors of the Human Mucolipin Transient Receptor Potential 1 (TRPML1); AID 624415, 2012; TRPML1-inducible cells, Ca2+ dye fluorescence, FDSS; stronger effect = lower value; inhibition of EC80 agonist-evoked calcium signal; activity change, negative = inhibition, % (no concentration beside the values); hit rate 0.02% among 390,000; in the data active = activity change below about -50%; inconclusive = between about -30% and that limit;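 note: stimulus is agonist 54-4 at its EC80 concentration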
# Target sequence (Q9GZU1 whole entry, looked up): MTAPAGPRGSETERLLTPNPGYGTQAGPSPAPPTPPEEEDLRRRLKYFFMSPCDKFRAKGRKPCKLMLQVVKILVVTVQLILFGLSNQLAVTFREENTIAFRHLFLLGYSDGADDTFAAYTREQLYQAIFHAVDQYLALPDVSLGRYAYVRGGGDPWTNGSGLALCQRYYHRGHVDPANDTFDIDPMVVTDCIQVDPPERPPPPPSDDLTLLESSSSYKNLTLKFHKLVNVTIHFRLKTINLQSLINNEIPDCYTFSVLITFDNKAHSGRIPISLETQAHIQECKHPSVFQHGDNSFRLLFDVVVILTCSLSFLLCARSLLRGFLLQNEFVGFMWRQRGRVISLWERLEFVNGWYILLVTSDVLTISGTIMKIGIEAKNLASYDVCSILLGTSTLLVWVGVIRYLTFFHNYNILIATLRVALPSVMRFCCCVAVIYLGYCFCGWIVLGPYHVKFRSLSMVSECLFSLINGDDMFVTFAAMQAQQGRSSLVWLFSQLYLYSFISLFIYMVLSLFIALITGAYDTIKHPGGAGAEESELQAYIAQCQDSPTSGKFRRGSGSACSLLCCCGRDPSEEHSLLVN
#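 TRPML1-DL cells, Tet-induced overnight (~16 h, 37 °C) at 1,500 cells/well, were loaded with Ca8 no-wash dye plus quencher for 45-90 min at room temperature. Compounds were pinned during FDSS kinetic reading; agonist 54-4 at EC80 (4 uM final) then added.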
# TRPV1 agonist – HTS Assay for Compounds that Act as Agonists of the Vanilloid Receptor 1; TRPV1-expressing cells, Fluo-8 calcium influx, agonist mode; Transient receptor potential cation channel subfamily V member 1 (Homo sapiens), Q8NER1; hit rate 0.19% among 320,000; activation, % at 8.33 µM; in the data active = activation above about 80%; inconclusive = between about 30% and that limit
#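 Fluo-8 calcium influx in TRPV1-expressing cells, kinetic read (ex 480/em 520 nm). Compound added and read 3 min for agonist activity, followed by capsaicin at EC20 final and 2 min further read for enhancement.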
# TRPML1 ag – qHTS for Agonists of the Human Mucolipin Transient Receptor Potential 1 (TRPML1); TRPML1-expressing cells, Ca2+ dye fluorescence, FDSS; activation, % (no concentration beside the values); hit rate 0.12% among 410,000; in the data active = activation above about 50%; inconclusive = mostly about 30% to 49%
#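 Calcium fluorescence on an FDSS kinetic reader gave the read-out. Tet-induced TRPML1-DL cells were plated overnight, dye-loaded (Ca8 with quencher, 45-90 min, room temperature, dark), then read 110 s after compound addition, and again 110 s after 4uM final 54-4 (EC80).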
# TRPV1 potentiator – HTS Assay for Compounds that Act as Potentiators of the Vanilloid Receptor 1; Transient receptor potential cation channel subfamily V member 1 (Homo sapiens), Q8NER1; TRPV1-expressing cells, Fluo-8 calcium influx, capsaicin EC20 potentiation; potentiation, % at 8.33 µM; hit rate 0.02% among 320,000; AID 540277, 2011; in the data active = potentiation above about 80%; inconclusive = between about 30% and that limit
#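 Cells expressing TRPV1 were dye-loaded with Fluo-8 and read kinetically: 10 s baseline, 3 min after compound (agonist portion), then 2 min after EC20 capsaicin (allosteric enhancer portion). Calcium-bound dye fluorescence at 480/520 nm.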
# Numbers stand for hits; - = inactive; ? = inconclusive; . = no result given.
SMILES,TRPML1 blocker,TRPV1 agonist,TRPML1 ag,TRPV1 potentiator
O=C(Cc1cccc(NC(=O)C2CCN(C(=O)C3CCCCC3)CC2)c1)Nc1cccc(C(=O)N2CCOCC2)c1,-,.,-,.
CC(=O)Nc1cccc(Nc2nc(-c3ccccc3F)nc3ccccc23)c1,-,96,-,-
CC1CCN(CC(=O)Nc2cccc([N+](=O)[O-])c2)CC1,-,-,-,-
Cc1ccc(/C=C/C(=O)N2CCCC(C)C2)cc1 (centres undefined),-,?,-,-
COCCN1C(=S)N[C@@H](c2ccccc2)C(C(=O)OC)=C1C,.,-,.,-
Cc1ccc(SCCNC(=O)c2ccccc2F)cc1,.,80.1,.,-
COc1ccc(NC(=O)C2CCC(C(C)(C)C)CC2)cc1S(=O)(=O)N1CCCCC1 (centres undefined),-,-,83.8,-
O=C(NCCSCc1ccccc1)c1ccc(F)cc1,-,81,-,-
Cc1nn(-c2ccccc2)nc1C(=O)NN,-,-,-,?
O=C(C[n+]1cccc2cccc(O)c21)c1ccc2ccccc2c1,.,.,-,.
CCN(CC)c1ccc2cc(C(N)=O)c(=N)oc2c1,-,?,56,-
COCCn1nnnc1C(c1ccccn1)N1CCN(c2cc(Cl)ccc2C)CC1 (centres undefined),-,-,-,-
Cc1[nH]c(SCC(=O)Nc2cc(C(N)=O)cc(C(N)=O)c2)nc1Cc1ccccc1,-,.,-,.
COc1ccc(NC(=O)c2ccc(Br)c(S(=O)(=O)N3CCOCC3)c2)cc1,-,98,-,-
CCOC(=O)C1CCC(CN(Cc2ccc(OC)cc2)S(=O)(=O)c2ccc(C)cc2)CC1 (centres undefined),-,.,-,.
CN(C)c1ccc(/C=C/c2ccnc3c2ccc2ccccc23)cc1,.,.,-,.
Cc1cc(Br)ccc1NC(=O)CCS(=O)(=O)c1cccc2nsnc12,-,.,-,.
O=C(Nc1ccccc1)C1C(c2ccccc2)C1(Cl)Cl (centres undefined),-,84,-,-
Cc1cc(NC(=O)CSc2nc(Cc3ccc(O)cc3)c(C)[nH]2)no1,-54,-,-,-
CC(=O)N1CCCc2cc(S(=O)(=O)N3CCCC(C(=O)Nc4cc(Cl)ccc4C)C3)ccc21 (centres undefined),-,.,-,.
Cc1ccc(N2CCN(C(=O)c3cnn(-c4ccc(F)cc4F)c3C3CCN(C(=O)OC(C)(C)C)CC3)CC2)c(C)c1,-,.,58,.
CCOC(=O)c1c(NC(=O)C(C)Oc2ccccc2F)sc(C(C)=O)c1C (centres undefined),-,.,-,.
Cc1ccc(C)c(N2CCN(C(=O)c3cnn(C(C)(C)C)c3C3CCN(C(=O)OC(C)(C)C)CC3)CC2)c1,-,.,51,.
Cc1ccc(OCC(=O)Nc2cc3nn(-c4ccccc4)nc3cc2C)cc1,-,.,-,.
COc1ccc(C(=O)Nc2ccc(Nc3ccccc3)cc2)cc1[N+](=O)[O-],.,-,.,-
SMILES,TRPML1 blocker,TRPV1 agonist,TRPML1 ag,TRPV1 potentiator
CCOC(=O)c1ccc(-c2ccc(/C=C(\C#N)c3nc4ccc(C)cc4[nH]3)o2)cc1,-,.,50.7,.
COC(=O)C1=C(c2ccccc2)c2ccccc2S(=O)(=O)N1CC(=O)Nc1cc(C)ccc1C,-,.,-,.
Cc1cc(OCc2cc(C(=O)N(C)C3CCOC3)no2)cc(C)c1Cl (centres undefined),-,83,-,-
COc1cc(C2C(C(=O)Nc3ccccc3C)=C(C)Nc3nc(SCc4cc(C)ccc4C)nn32)ccc1O (centres undefined),-,-,-,-
O=C(N/N=C\c1ccc(F)cc1)c1ccc(F)cc1,-,82,-,-
O=S(=O)(c1ccccc1)n1nc(-c2ccc(Cl)cc2)nc1NCc1ccc(F)cc1,-,.,-,.
COc1cc(NC(=O)Nc2cccc(C(C)=O)c2)cc(OC)c1OC,-,82,-,-
O=C(Cc1ccc(F)cc1)Nc1nc(-c2ccc(F)cc2)cs1,-,104.2,-,-
Cc1cc(-c2ccc(C)c(S(=O)(=O)N(C)c3ccc(C)c(C)c3)c2)on1,-,.,-,.
NS(=O)(=O)c1ccc(CNC(=O)CCCSc2ccccc2)cc1,-,84,-,-
CC(C)c1ccc(NC(=O)CSc2ncc3c(n2)-c2ccccc2N(C)S3(=O)=O)cc1,-,.,-,.
COC(=O)c1cccc(NC(=S)NCc2ccc(Cl)cc2)c1,-,82.3,-,-
Cc1cc(C(=O)N/N=C/c2cccc([N+](=O)[O-])c2)c(C)n1-c1ccccc1,-,89,-,-
CC(C)n1c(N2CCN(C(=O)Nc3ccc(Cl)cc3)CC2)nc2ccccc21,-,82.2,-,-
COc1cc2[nH]c(C(=O)Nc3ccc(F)cc3)cc2c(OC)c1OC,.,86,.,-
CN1C(=O)C(C)(C)c2cc(S(=O)(=O)NCc3ccc(C(=O)Nc4ccc(Cl)cc4)cc3)ccc21,-,.,-,.
COC(=O)c1cc(NC(=S)NCc2ccc(Cl)cc2)cc(C(=O)OC)c1,-,?,-,-
CCN(CC)c1ccc2c(c1)oc(=O)c1c(Cl)cc(=O)oc12,-,-,69,-
C/C(=N\Nc1ccc2nncn2n1)c1ccco1,-,-,-,-
Cc1ccc(/C=C2\SC(N3CCCCC3)=NC2=O)cc1,-,?,-,-
Cc1nc2cc(-c3cccc(F)c3)nn2c(C)c1CCC(=O)N1CCN(c2ccccn2)CC1,-,-,-,-
CCCCCCCCCC[n+]1ccc(/C=C/c2c(C)[nH]c3ccccc23)cc1,.,.,123,.
CCN(CC)c1ccc(C=C2C(=O)OC3(CCCCC3)OC2=O)cc1,-,-,-,-
O=C(NCCc1ccc(Cl)cc1)c1ccc2c(c1)N(Cc1ccc(Cl)cc1)C(=O)CS2,-,.,-,.
Cc1cc(=O)oc2cc(NC(=O)C(CCCN=C(N)N)NC(=O)OCc3ccccc3)ccc12 (centres undefined),-52.0,-,-,-
SMILES,TRPML1 blocker,TRPV1 agonist,TRPML1 ag,TRPV1 potentiator
Cc1ccc(OCCNC(=O)Cc2ccc(F)cc2)cc1,-,84.3,-,-
Cc1cc(S(=O)(=O)Cc2noc(-c3c(C)noc3C)n2)c(C)cc1Cl,-,-,120,-
COc1ccc(CCNc2ncnc3c2c(-c2ccccc2)cn3-c2ccc(F)cc2)cc1OC,-,.,64,.
O=C(Nc1cccc([N+](=O)[O-])c1)c1ccc(-c2ccccc2)cc1,-,86.9,-,-
CC(=O)NCCCc1nc2ccccc2n1Cc1cc(C)ccc1C,-,89,-,-
Cc1nc2nc(SCC(=O)NC3CCCCC3)nn2c(C)c1Cc1ccccc1Cl,-,.,-,.
CCN(CC)c1ccc(C(=O)Nc2ccccc2)cc1[N+](=O)[O-],-,81.9,-,-
